1 compound from PubChem BioAssay AID2284072 (EPA ToxCast) can be followed below.

As usually defined, the AC50 is the concentration giving half of the maximal activity seen.

Activity calls are given as the source filed them. The calls were made as follows: active = hit-call score of the fitted dose curve at least 0.9, where 1 is the maximum; inactive = score below 0.9.

human CK2 (alpha1/alpha2/beta) Other Protein Kinase, CSNK2A1 (gene 1457), sequence (P68400 whole entry, looked up): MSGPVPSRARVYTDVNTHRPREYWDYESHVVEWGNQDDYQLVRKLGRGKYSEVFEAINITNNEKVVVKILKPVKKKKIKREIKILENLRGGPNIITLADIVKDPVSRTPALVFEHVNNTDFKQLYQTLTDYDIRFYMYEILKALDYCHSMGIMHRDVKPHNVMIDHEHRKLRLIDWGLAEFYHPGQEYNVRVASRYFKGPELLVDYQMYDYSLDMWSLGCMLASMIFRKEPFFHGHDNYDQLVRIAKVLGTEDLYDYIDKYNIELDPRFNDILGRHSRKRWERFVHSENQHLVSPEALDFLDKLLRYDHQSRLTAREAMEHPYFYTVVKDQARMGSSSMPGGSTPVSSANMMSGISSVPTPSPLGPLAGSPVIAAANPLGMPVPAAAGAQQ

The experiment deals with human CK2 (alpha1/alpha2/beta) Other Protein Kinase, CSNK2A1 (gene 1457) (UniProt P68400). Put plainly: ERF_TW_ENZ_hCSNK2A1: Eurofins (ERF) Enzymatic Radiometric [10 uM ATP] Assay for human CK2 (alpha1/alpha2/beta) Other Protein Kinase. The method, then:
ERF_TW_ENZ_hCSNK2A1 is a biochemical, single-readout assay that uses extracted gene-proteins in a cell-free assay. Measurements were taken 0.5 hour after chemical dosing in a 96-well plate. See CK2 (alpha1/alpha2/beta) Human Other Protein Kinase Enzymatic Radiometric Assay [10 uM ATP], Panlabs.ERF_TW_ENZ_hCSNK2A1 is an assay component calculated from the ERF_TW_ENZ_hCSNK2A1 assay. It is designed to measure enzyme activity using a type of enzyme reporter as detected by scintillation counting with radiometry technology.Data from the assay component ERF_TW_ENZ_hCSNK2A1 was analyzed at the assay endpoint, ERF_TW_ENZ_hCSNK2A1, in the positive analysis fitting direction relative to DMSO as the negative control and baseline of activity. Using a type of enzyme reporter, loss-of-signal activity can be used to understand changes in enzymatic activity as they relate to gene CSNK2A1. To generalize the intended target to other relatable targets, this assay endpoint is annotated to the kinase intended target family, where the subfamily is serine/threonine kinase.
CK2a1(h) is incubated with 20mM HEPES pH7.4, 0.15M NaCl, 0.1mM EDTA, 5mM DTT, 0.1% Triton X-100, 165 uM […], 10 mM MgAcetate and [gamma-33P-ATP] (specific activity and concentration as required). The reaction is 17 initiated by the addition of the Mg/ATP mix. […]
As for `O=C(/C=C/c1ccc(O)cc1)CC(=O)/C=C/c1ccc(O)cc1`, the AC50 was 2.25 µM (active).
